# Screening results as filed in PubChem BioAssay.
# HCV inhibitor: blocks hepatitis C virus; Huh7.5.1 HCVcc-Cre infection, luciferase reporter, 44 h; Potency, µM (doses to about 41.8 µM), hits mostly inhibitors; 3.4% of 340,000 active; AID 651820; active means well fitted inhibition curve with a large enough effect; inconclusive means small, poorly fitted or top-dose-only effect, or another doubt; inactive means no such curve, though single readings can be large or run the other way
#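 HCVcc-Cre virus at an moi near 0.5 was added right after compound to cells cultured 4 h from seeding (1,000 cells/well). Luciferase activity was determined 44 h later, 15 min after substrate addition at RT.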
# Vaccinia Venus: inhibitors of vaccinia virus (Venus reporter) | Vaccinia virus Venus reporter expression, fluorescence | Potency, µM (series often up to 36.5 µM), most hits filed as inhibitors | 0.46% of 330,000 active; calls by dose curve; tested in A549 cells; further: nearly all actives have a fitted effect of over 30% in size
# Vaccinia mCherry: vaccinia inhibition (mCherry reporter); AID 720579; Potency, µM (top dose mostly 36.5 µM), hits mostly inhibitors; Vaccinia virus mCherry reporter infection, fluorescence; 0.63% of 310,000 active; calls by dose curve; tested in A549 cells; further: nearly all actives have a fitted effect of over 35% in size
# HCMV antiviral: blocks human cytomegalovirus replication; HFF cells, HCMV-luciferase reporter, 72 h; stronger effect = lower value; activity change, negative = inhibition, % at 57.5 µM; 4.5% of 410,000 active; in the data active means activity change below about -60%; inconclusive means no clear call, values can overlap the other calls; inactive means above about -39%
#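 Human foreskin fibroblasts infected with luciferase-reporter HCMV at MOI 1 PFU/cell, compounds at two doses. Luciferase measured 72 h post infection; normalized to buffer-only basal and Salinomycin (10uM) controls.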
# FMDV antiviral: blocks foot and mouth disease virus | FMDV antiviral cell-based qHTS | Potency, µM (series often up to 57.9 µM), most hits filed as inhibitors | 1.2% of 410,000 active; calls by dose curve; tested in HEK293T cells; further: read-out not given here; nearly all actives have a fitted effect of over 45% in size
# Numbers stand for hits; – = inactive; ? = inconclusive; · = no result given; [ ] = remark or other dose. Compounds with a hit are over-represented: about 7.3% of the library has one in this group of screens.
SMILES,HCV inhibitor,Vaccinia Venus,Vaccinia mCherry,HCMV antiviral,FMDV antiviral
CCOC(=O)N1CCN(CC(=O)Nc2ccccc2C(=O)Nc2ccccc2)CC1,–,·,·,–,–
COc1ccc(-c2nc3cc(F)ccc3cc2CN(C(=O)c2cccc(OC)c2)C2CC2)cc1,·,–,–,·,–
O=C(Nc1nc2ccc(F)cc2s1)c1ccccn1,?,?,?,-97.6,11.2µM
COC(=O)c1cc2c(ccn2-c2ccc(F)cc2)n1CC(C)C,11.2µM,·,·,–,–
OCCNc1nc(-c2ccccc2)nc2ccccc12,7.9µM,–,–,–,–
C=C1C(=O)c2sccc2C(c2ccc(OC)c(OC)c2)C1COC(C)=O (configuration not stated),1.4µM,7.1µM,5µM,-102,13µM
CN1CCc2c(sc(NC(=O)CSc3ccccc3)c2-c2nc3ccccc3s2)C1,·,–[7.34 µM],–[7.34 µM],–,–
CCOC(=O)N1CCN(C(=O)c2ccc(Cn3c(=S)[nH]c4ccc(Br)cc4c3=O)cc2)CC1,?,–,–,-95,?
Cc1c(C(=O)NCCC2CCCN2C)cnn1-c1nccc(-c2ccccc2F)n1 (configuration not stated),·,–,–,·,–
N#Cc1cccc(NC(=O)N2CC3(CCN(C(=O)c4cc(C(F)(F)F)cc(C(F)(F)F)c4)CC3)C2)c1,·,·,·,·,–
O=C(CNC(=O)c1ccccc1)OCCCOC(=O)CNC(=O)c1ccccc1,·,–,–,–,–
COC(=O)C1=C(c2ccc3ccccc3c2)C[C@@H]2CC[C@H]1N2C,–,–,–,–,–
Cc1ccccc1Cn1nnc(-c2ccc(F)cc2)n1,–,–,–,-75,–
CCCc1nc2cc(C)c(Br)c(C)n2c1Cc1ccccc1OC,·,–,–,–,–
CCN(CC)C(=O)c1c(-c2ccccc2)c(-c2ccccc2)nn(CC)c1=O,·,–,–,–,?
O=C(c1cc(S(=O)(=O)N2CCOCC2)ccc1F)N(CCc1ccccc1)Cc1ccccc1,?,–,–,–,–
COc1ccc(C)cc1NC(=O)Nc1ccccc1,3.2µM,–,·,–,–
COc1ccc(S(=O)(=O)N2CCCCC2)cc1NC(=O)c1ccc([N+](=O)[O-])o1,10µM,–,–,–,–
OC(c1ccc(F)c(F)c1)c1nc(-c2cccc3cccnc23)cs1 (configuration not stated),·,–,–,–,–
Cc1ccc(NS(=O)(=O)c2cccc(C(=O)NC3CCN(Cc4ccccc4)CC3)c2)c(C)c1,14µM,·,·,–,?
Cc1ccc(S(=O)(=O)N(C)c2ccc(OCC(=O)Nc3nc4ccccc4s3)cc2)cc1,?,–,?,-80.5,?
COc1ccc(-c2nc3c4ccccc4ccn3c2CN2CCCCC2)cc1,?,·,·,–,–
CN(C(=O)CSc1nc(-c2ccccc2)c(-c2ccccc2)o1)C1CCS(=O)(=O)C1 (configuration not stated),?,·,·,-64,–
CCNc1oc(-c2ccccc2F)nc1S(=O)(=O)c1ccccc1,–,–,–,·,–
CC1CCN(S(=O)(=O)c2ccc3c(c2)c(=O)c(C(=O)NCCc2ccccc2)cn3C)CC1,·,–,–,–,–
COc1ccccc1Cc1nc2ccccc2nc1SCC(=O)Nc1c(C)cccc1C,·,–,–,–,–
NS(=O)(=O)c1ccc(NC(=O)COc2ccc(C(=O)c3ccc(F)cc3)cc2)cc1,14.1µM,·,·,–,?
Cc1ccc(NC(=O)CSc2nc3ccccc3c3nc4ccccc4n23)cc1,?,·,·,-87,–
O=c1c2ccccc2sn1-c1cccc(Cl)c1,·,–,–,–,–
CCCCCOc1ccc(Cn2ccnc2)cc1[N+](=O)[O-],11.2µM,·,·,?,–
